In experiment [1] the target is Tyrosine-protein kinase Fyn (Homo sapiens) (UniProt P06241). Conditions: at 1 µM.
Experiment [2] concerns the target Tyrosine-protein kinase HCK (Homo sapiens) (UniProt P08631). The conditions noted are these: at 0.1 µM.
For experiment [3] the target is unchanged. The conditions noted are these: at 1 µM.
For experiment [4], the target named is Insulin-like growth factor 1 receptor (Homo sapiens) (UniProt P08069). Conditions: at 0.1 µM.
For experiment [5] the target is unchanged. The conditions noted are these: at 1 µM.
Experiment [6] concerns the target Insulin receptor (Homo sapiens) (UniProt P06213). Conditions: at 0.1 µM.
For experiment [7], the target named is Insulin receptor-related protein (Homo sapiens) (UniProt P14616). The conditions noted are these: at 0.1 µM.
The target is the same in experiment [8]. The conditions noted are these: at 1 µM.
The target of experiment [9] is T1, Tyrosine-protein kinase ITK/TSK (Homo sapiens) (UniProt Q08881).
T1 sequence (whole entry): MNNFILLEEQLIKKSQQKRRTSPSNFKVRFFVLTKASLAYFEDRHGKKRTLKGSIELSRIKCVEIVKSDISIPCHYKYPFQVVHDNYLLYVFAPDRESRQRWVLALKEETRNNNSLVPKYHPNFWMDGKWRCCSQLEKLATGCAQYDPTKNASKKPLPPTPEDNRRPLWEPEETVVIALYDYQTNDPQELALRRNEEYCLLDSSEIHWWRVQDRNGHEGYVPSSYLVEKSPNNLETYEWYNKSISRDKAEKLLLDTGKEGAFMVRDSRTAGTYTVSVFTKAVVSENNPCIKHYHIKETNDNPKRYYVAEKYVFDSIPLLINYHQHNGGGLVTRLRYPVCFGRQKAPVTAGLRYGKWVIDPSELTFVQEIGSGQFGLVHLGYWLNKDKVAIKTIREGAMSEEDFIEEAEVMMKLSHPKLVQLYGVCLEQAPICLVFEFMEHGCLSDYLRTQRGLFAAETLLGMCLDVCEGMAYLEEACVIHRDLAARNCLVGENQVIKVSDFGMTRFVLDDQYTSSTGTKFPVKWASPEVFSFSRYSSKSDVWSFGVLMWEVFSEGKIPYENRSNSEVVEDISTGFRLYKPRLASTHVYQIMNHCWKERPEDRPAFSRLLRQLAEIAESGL
Conditions: at 0.1 µM.

Experiment [10] concerns the target T1, Tyrosine-protein kinase ITK/TSK (Homo sapiens). The conditions noted are these: at 1 µM.
For experiment [11], the target named is Tyrosine-protein kinase JAK1 (Homo sapiens) (UniProt P23458). The conditions noted are these: at 0.1 µM.
Tyrosine-protein kinase JAK1 (Homo sapiens), sequence (P23458 whole entry): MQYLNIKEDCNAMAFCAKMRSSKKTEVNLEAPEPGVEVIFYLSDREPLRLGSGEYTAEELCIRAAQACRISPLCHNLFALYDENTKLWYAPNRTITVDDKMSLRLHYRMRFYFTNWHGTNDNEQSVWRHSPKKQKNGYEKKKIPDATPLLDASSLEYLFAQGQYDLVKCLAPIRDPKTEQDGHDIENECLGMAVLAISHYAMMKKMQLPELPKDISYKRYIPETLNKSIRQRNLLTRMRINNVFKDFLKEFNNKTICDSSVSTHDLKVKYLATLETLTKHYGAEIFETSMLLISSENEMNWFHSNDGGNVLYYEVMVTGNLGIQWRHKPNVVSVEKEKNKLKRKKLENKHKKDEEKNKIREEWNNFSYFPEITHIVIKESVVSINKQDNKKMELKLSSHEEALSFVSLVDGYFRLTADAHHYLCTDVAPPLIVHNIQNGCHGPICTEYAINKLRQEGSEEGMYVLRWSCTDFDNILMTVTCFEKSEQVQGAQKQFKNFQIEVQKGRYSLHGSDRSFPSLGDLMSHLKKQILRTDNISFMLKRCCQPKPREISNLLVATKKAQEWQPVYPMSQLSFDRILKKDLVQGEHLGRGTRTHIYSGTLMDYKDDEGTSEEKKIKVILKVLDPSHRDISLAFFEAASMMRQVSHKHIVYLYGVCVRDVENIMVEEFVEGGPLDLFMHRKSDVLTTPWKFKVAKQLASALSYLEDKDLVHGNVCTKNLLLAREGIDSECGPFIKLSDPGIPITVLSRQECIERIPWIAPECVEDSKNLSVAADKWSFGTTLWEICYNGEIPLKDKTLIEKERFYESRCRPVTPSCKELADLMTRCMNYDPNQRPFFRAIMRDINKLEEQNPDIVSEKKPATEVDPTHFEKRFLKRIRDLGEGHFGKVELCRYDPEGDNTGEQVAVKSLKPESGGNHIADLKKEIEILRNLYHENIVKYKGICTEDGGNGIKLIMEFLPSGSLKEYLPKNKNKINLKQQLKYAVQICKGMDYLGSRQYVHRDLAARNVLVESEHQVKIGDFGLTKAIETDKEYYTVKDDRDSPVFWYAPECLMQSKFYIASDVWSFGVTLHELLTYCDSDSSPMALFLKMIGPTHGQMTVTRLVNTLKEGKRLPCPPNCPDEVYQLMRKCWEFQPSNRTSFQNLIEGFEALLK
Experiment [12] shares this target. The conditions noted are these: at 1 µM.
Experiment [13] has as its target Tyrosine-protein kinase JAK2 (Homo sapiens) (UniProt O60674). The conditions noted are these: at 0.1 µM.
Experiment [14] has the same target. Conditions: at 1 µM.
The target of experiment [15] is T2, Tyrosine-protein kinase JAK3 (Homo sapiens) (UniProt P52333).
T2 sequence (whole entry): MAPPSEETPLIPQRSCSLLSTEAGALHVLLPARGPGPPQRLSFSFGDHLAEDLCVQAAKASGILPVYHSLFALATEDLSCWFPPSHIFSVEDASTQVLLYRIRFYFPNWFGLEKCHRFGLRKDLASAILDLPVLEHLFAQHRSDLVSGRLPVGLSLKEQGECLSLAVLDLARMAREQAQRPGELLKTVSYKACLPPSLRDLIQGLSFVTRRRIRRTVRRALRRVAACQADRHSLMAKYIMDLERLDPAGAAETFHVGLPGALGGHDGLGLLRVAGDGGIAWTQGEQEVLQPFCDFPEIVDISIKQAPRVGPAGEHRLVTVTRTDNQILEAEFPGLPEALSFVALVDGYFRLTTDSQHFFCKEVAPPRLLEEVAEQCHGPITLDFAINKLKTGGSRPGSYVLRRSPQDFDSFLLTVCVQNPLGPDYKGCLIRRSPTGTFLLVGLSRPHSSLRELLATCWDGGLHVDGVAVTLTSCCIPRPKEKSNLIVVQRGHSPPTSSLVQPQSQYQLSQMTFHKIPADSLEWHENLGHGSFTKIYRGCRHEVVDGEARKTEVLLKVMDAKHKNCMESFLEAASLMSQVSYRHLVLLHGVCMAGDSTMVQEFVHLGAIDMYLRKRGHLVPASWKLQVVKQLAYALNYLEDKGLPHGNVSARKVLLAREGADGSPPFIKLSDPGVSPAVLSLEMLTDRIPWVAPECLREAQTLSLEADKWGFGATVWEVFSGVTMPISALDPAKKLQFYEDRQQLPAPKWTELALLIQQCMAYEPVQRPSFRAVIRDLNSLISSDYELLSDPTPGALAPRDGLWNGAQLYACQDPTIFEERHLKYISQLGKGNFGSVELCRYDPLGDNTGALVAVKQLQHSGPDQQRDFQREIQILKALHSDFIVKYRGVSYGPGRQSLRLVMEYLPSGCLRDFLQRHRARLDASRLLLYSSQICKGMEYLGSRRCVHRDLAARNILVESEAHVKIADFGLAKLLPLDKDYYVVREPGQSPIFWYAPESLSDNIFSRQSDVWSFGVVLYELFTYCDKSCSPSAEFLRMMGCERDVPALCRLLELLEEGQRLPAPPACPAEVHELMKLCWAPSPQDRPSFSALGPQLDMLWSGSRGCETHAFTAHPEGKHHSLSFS
Conditions: at 0.1 µM.

Experiment [16] addresses T2, Tyrosine-protein kinase JAK3 (Homo sapiens). Conditions: at 1 µM.
The target in experiment [17] is Vascular endothelial growth factor receptor 2 (Homo sapiens) (UniProt P35968). Conditions: at 0.1 µM.
Vascular endothelial growth factor receptor 2 (Homo sapiens), sequence (P35968 whole entry): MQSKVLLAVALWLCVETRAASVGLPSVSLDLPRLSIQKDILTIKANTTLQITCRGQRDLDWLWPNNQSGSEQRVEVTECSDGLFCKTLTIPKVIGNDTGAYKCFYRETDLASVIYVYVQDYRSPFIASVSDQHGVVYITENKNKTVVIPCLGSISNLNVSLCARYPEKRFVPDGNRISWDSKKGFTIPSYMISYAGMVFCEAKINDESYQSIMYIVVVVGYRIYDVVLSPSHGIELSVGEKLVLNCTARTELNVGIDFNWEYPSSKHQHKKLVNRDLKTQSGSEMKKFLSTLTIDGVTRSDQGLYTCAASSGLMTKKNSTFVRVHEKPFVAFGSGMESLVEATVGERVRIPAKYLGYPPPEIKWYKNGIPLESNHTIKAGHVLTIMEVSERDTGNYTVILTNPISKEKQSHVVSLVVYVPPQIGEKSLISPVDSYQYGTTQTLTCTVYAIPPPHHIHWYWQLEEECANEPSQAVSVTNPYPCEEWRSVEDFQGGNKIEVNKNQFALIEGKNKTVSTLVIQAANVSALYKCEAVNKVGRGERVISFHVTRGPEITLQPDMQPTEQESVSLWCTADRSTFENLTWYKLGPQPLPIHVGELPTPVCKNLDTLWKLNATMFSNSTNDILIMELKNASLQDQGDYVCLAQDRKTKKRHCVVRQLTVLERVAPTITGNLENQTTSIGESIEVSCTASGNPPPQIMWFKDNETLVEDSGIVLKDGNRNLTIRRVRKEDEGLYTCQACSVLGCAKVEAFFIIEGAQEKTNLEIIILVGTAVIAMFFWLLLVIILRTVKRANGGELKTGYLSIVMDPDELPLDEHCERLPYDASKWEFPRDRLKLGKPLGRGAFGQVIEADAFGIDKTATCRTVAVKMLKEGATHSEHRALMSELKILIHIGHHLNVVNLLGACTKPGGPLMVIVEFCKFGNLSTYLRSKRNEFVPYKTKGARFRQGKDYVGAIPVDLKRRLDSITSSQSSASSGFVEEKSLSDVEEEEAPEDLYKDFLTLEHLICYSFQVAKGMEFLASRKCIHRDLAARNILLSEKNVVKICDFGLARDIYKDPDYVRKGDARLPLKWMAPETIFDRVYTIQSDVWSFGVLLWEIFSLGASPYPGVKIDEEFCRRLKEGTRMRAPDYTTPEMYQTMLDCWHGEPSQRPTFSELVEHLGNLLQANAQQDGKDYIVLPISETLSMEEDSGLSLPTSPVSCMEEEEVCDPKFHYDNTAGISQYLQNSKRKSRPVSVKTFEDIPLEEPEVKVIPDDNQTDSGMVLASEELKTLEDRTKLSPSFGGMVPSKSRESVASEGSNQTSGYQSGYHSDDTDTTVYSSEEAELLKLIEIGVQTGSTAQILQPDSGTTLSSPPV
Experiment [18] shares this target. Conditions: at 1 µM.
In experiment [19] the target is Mast/stem cell growth factor receptor Kit (Homo sapiens) (UniProt P10721). Conditions: at 0.1 µM.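 Note: values are mean inhibition of KIT, from the GSK PKIS dataset.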
For experiment [20], the target named is Insulin receptor (Homo sapiens) (UniProt P06213). The conditions noted are these: at 1 µM.

Tyrosine-protein kinase Fyn (Homo sapiens), sequence (P06241 2-537 limits assumed): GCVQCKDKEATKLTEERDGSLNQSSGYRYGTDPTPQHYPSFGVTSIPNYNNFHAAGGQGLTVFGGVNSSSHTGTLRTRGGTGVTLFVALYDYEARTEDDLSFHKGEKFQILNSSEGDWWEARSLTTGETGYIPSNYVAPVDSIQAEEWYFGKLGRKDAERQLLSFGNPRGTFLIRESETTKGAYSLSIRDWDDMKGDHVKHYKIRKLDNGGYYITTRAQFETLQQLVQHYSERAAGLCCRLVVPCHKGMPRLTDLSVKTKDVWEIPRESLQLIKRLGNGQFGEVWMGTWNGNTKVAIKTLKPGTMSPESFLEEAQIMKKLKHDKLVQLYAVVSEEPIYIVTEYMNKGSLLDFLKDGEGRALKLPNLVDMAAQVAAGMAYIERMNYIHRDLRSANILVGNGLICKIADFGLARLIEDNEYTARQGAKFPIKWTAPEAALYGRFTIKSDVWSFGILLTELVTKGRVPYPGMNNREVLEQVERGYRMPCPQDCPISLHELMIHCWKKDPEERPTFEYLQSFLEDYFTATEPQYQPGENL
Tyrosine-protein kinase HCK (Homo sapiens), sequence (P08631 2-526 limits assumed): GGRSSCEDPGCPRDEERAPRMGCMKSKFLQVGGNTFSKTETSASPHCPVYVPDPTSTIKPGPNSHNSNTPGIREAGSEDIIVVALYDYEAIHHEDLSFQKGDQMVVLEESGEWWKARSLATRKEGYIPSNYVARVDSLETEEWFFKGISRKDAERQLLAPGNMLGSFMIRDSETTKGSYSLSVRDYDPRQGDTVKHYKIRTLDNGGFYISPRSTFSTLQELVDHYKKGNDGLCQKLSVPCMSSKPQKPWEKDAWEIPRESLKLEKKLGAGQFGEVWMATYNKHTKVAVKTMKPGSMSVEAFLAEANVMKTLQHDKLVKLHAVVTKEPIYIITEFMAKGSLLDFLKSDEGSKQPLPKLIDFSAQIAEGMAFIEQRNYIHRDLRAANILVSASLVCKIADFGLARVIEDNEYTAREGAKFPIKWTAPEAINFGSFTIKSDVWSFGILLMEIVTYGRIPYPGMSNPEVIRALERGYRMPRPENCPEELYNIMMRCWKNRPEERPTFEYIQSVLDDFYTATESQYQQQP
Tyrosine-protein kinase JAK2 (Homo sapiens), sequence (O60674 whole entry): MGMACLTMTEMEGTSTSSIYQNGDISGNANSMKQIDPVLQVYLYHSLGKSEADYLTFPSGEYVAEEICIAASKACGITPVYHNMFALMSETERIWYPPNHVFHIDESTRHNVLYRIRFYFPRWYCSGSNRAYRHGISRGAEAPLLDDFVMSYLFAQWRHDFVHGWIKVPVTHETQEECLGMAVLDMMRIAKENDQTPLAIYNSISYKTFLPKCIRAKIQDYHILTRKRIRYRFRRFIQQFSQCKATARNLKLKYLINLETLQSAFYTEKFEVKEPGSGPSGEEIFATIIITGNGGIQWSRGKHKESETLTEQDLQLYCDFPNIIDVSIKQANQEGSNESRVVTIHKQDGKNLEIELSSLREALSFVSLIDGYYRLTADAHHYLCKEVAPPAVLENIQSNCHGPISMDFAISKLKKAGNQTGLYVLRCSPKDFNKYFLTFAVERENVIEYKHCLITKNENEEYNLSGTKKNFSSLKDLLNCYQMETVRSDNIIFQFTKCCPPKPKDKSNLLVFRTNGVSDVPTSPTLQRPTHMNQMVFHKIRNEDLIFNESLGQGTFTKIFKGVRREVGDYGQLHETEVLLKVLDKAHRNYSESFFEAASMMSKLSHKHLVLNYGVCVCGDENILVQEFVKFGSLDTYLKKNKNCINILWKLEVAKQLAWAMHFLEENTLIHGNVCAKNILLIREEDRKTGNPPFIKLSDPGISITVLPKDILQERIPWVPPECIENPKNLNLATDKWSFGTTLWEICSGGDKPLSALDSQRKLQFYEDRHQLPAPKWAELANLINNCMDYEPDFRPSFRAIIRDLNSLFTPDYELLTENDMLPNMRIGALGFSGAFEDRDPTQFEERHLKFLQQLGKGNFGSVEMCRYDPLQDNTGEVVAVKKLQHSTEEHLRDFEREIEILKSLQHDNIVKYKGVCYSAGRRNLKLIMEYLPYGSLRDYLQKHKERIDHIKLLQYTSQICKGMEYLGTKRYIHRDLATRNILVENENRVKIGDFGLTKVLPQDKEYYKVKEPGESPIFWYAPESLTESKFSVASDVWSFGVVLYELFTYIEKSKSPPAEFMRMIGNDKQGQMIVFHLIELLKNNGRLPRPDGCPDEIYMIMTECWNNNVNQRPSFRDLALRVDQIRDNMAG

As for `O=C(Nc1n[nH]c2nc(-c3ccco3)c(Br)cc12)C1CC1`, the inhibition in experiment [1] worked out at 1.8%; in [2], 5.5%; in experiment [3] it was 9.03%; in experiment [4] it was 2.77%; in [5] it was 3.89%; in experiment [6], 3.98%. In addition, the inhibition in [7] was 2.25%; in [8], 1.49%; in experiment [9], 3.8%; in experiment [10] it was 23.7%; in [11] it was 2.41%; in experiment [12], -1.14%. For the same molecule, the inhibition in experiment [13] was 1.5%; in [14], 1.59%; in experiment [15], -1.04%; in experiment [16] it was 1.18%; in experiment [17] it was 5.71%; in experiment [18] it was 15.5%. Besides, in [19], the inhibition came to 6.02%.
With `CS(=O)(=O)CCNCc1ccc(-c2ccc3ncnc(Nc4ccc(OCc5cccc(F)c5)c(C(F)(F)F)c4)c3c2)o1`, the inhibition in experiment [1] came to 2.37%; in experiment [2] it was 5.21%; in experiment [3] it was 4.98%; in experiment [4], 0.07%; in experiment [5], 1.69%; in [6], 5.7%. Further, the inhibition turned out to be 6.44% in [20]; 3.1% in [7]; 2.55% in experiment [8]; 1.12% in experiment [9]; 0.72% in [10]; 3.98% in experiment [11]. In addition, the inhibition in experiment [12] is 13.3%; in experiment [13] it was 0.47%; in experiment [14], 1.17%; in experiment [15], -0.58%; in [16], -0.15%; in experiment [17], 3.99%. The inhibition in experiment [18] was 3.93%; in [19], 3.96%.
`COc1ccc(COc2ccc(Cc3cnc(N)nc3N)cc2OC)cc1`: the inhibition in [1] is 1.28%; in experiment [2] it was 3.28%; in experiment [3] it was 3.12%; in experiment [4], -2.27%; in experiment [5] it was -0.91%; in [6], 0.54%. In addition, the inhibition in experiment [20] was -1%; in experiment [7], 0.04%; in experiment [8], -0.57%; in experiment [9], 1.47%; in [10] it was 2.31%; in experiment [11] it was 3.77%. Moreover, the inhibition in experiment [12] was -0.05%; in experiment [13], 1.99%; in experiment [14] it was 4.19%; in [15] it was 2.12%; in [16], 3.61%; in [17], 6.02%. Moreover, the inhibition in [18] stood at 9.65%; in experiment [19], 1.04%.
As to `COc1ccc2cc(-c3c(-c4ccncc4)nc(-c4ccc([S+](C)[O-])cc4)n3C)ccc2c1` (stereo unspecified), the inhibition is 2.67% in experiment [1]; 4.09% in [2]; 6.94% in experiment [3]; 1.13% in [4]; 0.1% in experiment [5]; -0.81% in experiment [6]. Further, the inhibition in experiment [20] stood at 3.26%; in experiment [7] it was 1.09%; in [8], 1.11%; in [9], 1.06%; in experiment [10] it was 3.22%; in [11], 1.65%. The inhibition was -2.81% in [12]; 0.86% in experiment [13]; 2.23% in experiment [14]; -0.93% in experiment [15]; 0.05% in [16]; 4.56% in experiment [17]. For the same molecule, the inhibition in experiment [18] was found to be 17.8%; in experiment [19], 1.88%.
On to `Nc1ncnc2occ(-c3ccc(NC(=O)Nc4cc(C(F)(F)F)cc(C(F)(F)F)c4)cc3)c12`, for which the inhibition is 10.3% in experiment [1]; 6.07% in experiment [2]; 27.1% in experiment [3]; 1.24% in [4]; 7.12% in experiment [5]; -4.81% in [6]. In addition, the inhibition was 6.05% in experiment [20]; 5.56% in [7]; 2.23% in [8]; 1.65% in [9]; 11.2% in experiment [10]; -0.74% in experiment [11]. Further, the inhibition in experiment [13] is 0.74%; in experiment [14] it was 1.44%; in [15], 0.06%; in experiment [16], 0.78%; in [17], 46.7%; in experiment [18] it was 68.2%. Moreover, the inhibition in experiment [19] came out at 29%.
Turning to `COc1cc2ncn(-c3cc(OCc4ccccc4C(F)(F)F)c(C(N)=O)s3)c2cc1OC`, the inhibition in experiment [1] was 9.2%; in [2] it was 8.32%; in [3], 29.2%; in [5], -2.72%; in [6] it was -1.5%; in [20] it was 2.13%. In addition, the inhibition in experiment [7] was 4.32%; in [8], 3.34%; in experiment [9], -3.84%; in experiment [10] it was -0.36%; in experiment [11] it was 1.72%; in experiment [12] it was 2.62%. Further, the inhibition in [13] was 1.67%; in experiment [14] it was 1.84%; in experiment [15] it was -6.46%; in [16] it was -2.61%; in [17], 21.7%; in experiment [18] it was 68.9%.
Consider `COc1cc(C=NNc2ncnc3c2cnn3-c2ccccc2)ccc1O`, for which the inhibition in experiment [1] was 47.5%; in [2], 8.92%; in [3] it was 41.6%; in [4] it was 1.72%; in experiment [5], 3.81%; in experiment [6] it was 3.42%. Also, the inhibition in [20] was 2.58%; in [7], 3.25%; in [8] it was 2.41%; in [9], 1.47%; in [10], 4.53%; in experiment [11], 2.76%. Moreover, the inhibition in [12] is 3.21%; in experiment [13], 1.26%; in [14], 8.82%; in experiment [15] it was -0.33%; in experiment [16], 4.39%; in experiment [17] it was 12.4%. The inhibition in [18] came out at 49.6%; in experiment [19], 15%.

As usually defined, the inhibition is the drop in the measured response relative to a control, in per cent.
